Reference: article PMC5540273 (PLoS ONE, 2017)

Columns and labels:
Conditions in all cases: concentration: 1 μM, replicates: in singlicate; n = 1
SRPK1 = test system: SRPK1
SRPK2 = test system: SRPK2
SRPK3 = test system: SRPK3
STK16 = test system: STK16
STK33 = test system: STK33
STK35 = test system: STK35
STK36 = test system: STK36
STK39 = test system: STK39
SYK = test system: SYK
SgK110 = test system: SgK110
TAK1 = test system: T1, TAK1
T1 construct: gene MAP3K7

TAOK1 = test system: TAOK1
TAOK2 = test system: TAOK2
TAOK3 = test system: TAOK3
TBK1 = test system: TBK1
TEC = test system: TEC
TESK1 = test system: TESK1
TGFBR1 = test system: TGFBR1
TGFBR2 = test system: TGFBR2
TIE1 = test system: TIE1
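Further: KINOMEscan kinase panel screen.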

Row | Compound | %Inh (SRPK1) [%] | %Inh (SRPK2) [%] | %Inh (SRPK3) [%] | %Inh (STK16) [%] | %Inh (STK33) [%] | %Inh (STK35) [%] | %Inh (STK36) [%] | %Inh (STK39) [%] | %Inh (SYK) [%] | %Inh (SgK110) [%] | %Inh (TAK1) [%] | %Inh (TAOK1) [%] | %Inh (TAOK2) [%] | %Inh (TAOK3) [%] | %Inh (TBK1) [%] | %Inh (TEC) [%] | %Inh (TESK1) [%] | %Inh (TGFBR1) [%] | %Inh (TGFBR2) [%] | %Inh (TIE1) [%]
1 | COc1cc(OC)cc(-c2cc3cnc(N)nc3nc2NC(=O)NC(C)(C)C)c1 | 47 | 0 | 0 | 0 | 0 | 0 | 0 | 0 | 0 | 0 | 42 | 0 | 0 | 0 | 0 | 0 | 13 | 0 | 7 | 33
2 | COc1ccc(CNC(=O)NC2CCN(c3ccnc(Nc4ccc(F)cc4)n3)C2)cc1 (centres unmarked) [GSK1379706] | 0 | 80 | 21 | 19 | 14 | 0 | 27 | 13 | 34 | 0 | 6 | 0 | 0 | 0 | 27 | 17 | 7 | 46 | 0 | 12
3 | Cc1nnc(-c2ccc(C)c(-c3ccc(C(=O)O)cc3)c2)o1 [GW608005] | 35 | 0 | 7 | 0 | 0 | 0 | 0 | 1 | 0 | 0 | 0 | 0 | 0 | 2 | 2 | 0 | 0 | 0 | 0 | 15
4 | Cn1c(=O)c(F)c(Nc2ccc(I)cc2F)c2c(=O)n(OC[C@H](O)CO)cnc21 | 15 | 13 | 7 | 14 | 0 | 0 | 9 | 32 | 20 | 0 | 0 | 0 | 27 | 0 | 52 | 30 | 31 | 20 | 13 | 0
5 | CCS(=O)(=O)c1ccc(OC)c(Nc2ncc(-c3ccc(F)cc3)o2)c1.Cl [GW591947] | 30 | 0 | 0 | 1 | 12 | 0 | 0 | 11 | 48 | 0 | 0 | 0 | 0 | 0 | 3 | 0 | 1 | 0 | 0 | 0
6 | CN1C(=O)C(Nc2cc(Cl)c(O)c(Cl)c2)=C(c2ccc(Cl)cc2)C1=O [SB-404321] | 0 | 0 | 96.2 | 0 | 0 | 0 | 19 | 0 | 0 | 0 | 0 | 0 | 0 | 0 | 4 | 0 | 0 | 6 | 0 | 0
7 | Cl.c1ccc(Cn2cnc3cc(Nc4ncnc5ccccc45)ccc32)cc1 [GW272142] | 19 | 0 | 0 | 28 | 0 | 0 | 0 | 7 | 11 | 0 | 0 | 0 | 0 | 0 | 7 | 11 | 1 | 6 | 0 | 48
